Bioassay records from PubChem BioAssay.
This is a sample that favours compounds with a hit; in the whole collection about 11% have one here.
Pf growth 96h: P. falciparum growth inhibition at 96 hours; P. falciparum luciferase reporter growth, 96 h; Potency, µM (series often up to 28.7 µM), for inactives: at the top dose activity change, negative = inhibition, hits mostly inhibitors; 320,000 tested, 6.9% active; AID 504834
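Cell-based qHTS: luciferase-tagged P. falciparum in erythrocytes (2% hematocrit, 0.05% parasitemia final) incubated with compounds for 96 hours, 37 C, 5% CO2; luciferase detection reagent then added and luminescence measured.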
Pf growth 48h: P. falciparum growth inhibition at 48 hours (one generation); P. falciparum luciferase growth in erythrocytes, 48 h; Potency, µM (titrated, usually from 28.7 µM), for the others: at the top dose activity change, negative = inhibition, hits mostly inhibitors; 310,000 tested, 5.9% active; AID 504832
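Parasite viability was followed by luminescence of a genomically integrated firefly luciferase. Cultures held 0.1% parasitemia at 2% hematocrit (final), incubated under 5% CO2 at 37 C.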
AmpC inh no detg: blocks E. coli AmpC beta-lactamase in detergent-free assay; 330,000 tested, 0.52% active; AmpC nitrocefin hydrolysis, absorbance 480 nm, 0.0001% Triton; Potency, µM (doses to about 57.1 µM), for inactives: at the highest dose activity change, negative = inhibition, hits mostly inhibitors; P00811;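 also: plate controls were no compound for no effect and no enzyme for full effect; nearly all actives have a fitted effect of over 20% in size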
Target sequence (P00811 whole entry, looked up): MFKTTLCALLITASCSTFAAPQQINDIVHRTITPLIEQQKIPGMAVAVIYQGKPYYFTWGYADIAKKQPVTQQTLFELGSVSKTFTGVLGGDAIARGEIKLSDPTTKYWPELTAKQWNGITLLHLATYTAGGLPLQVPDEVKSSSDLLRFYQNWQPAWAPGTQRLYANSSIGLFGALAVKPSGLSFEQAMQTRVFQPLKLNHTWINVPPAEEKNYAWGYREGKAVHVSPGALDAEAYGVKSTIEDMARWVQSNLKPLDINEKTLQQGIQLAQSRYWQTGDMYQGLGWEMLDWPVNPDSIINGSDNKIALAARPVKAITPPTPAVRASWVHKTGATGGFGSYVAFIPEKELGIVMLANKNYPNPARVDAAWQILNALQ
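AmpC (5.3 nM in the dispensed reagent) in 20 mM phosphate pH 7.0 with 0.01% (detergent screen) or 0.0001% Triton X-100 was preincubated with compounds for 15 min at room temperature. Nitrocefin was then added from an 800 uM solution, and hydrolysis was followed at 480 nm.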
AMA1-RON2 inh: inhibitors of Plasmodium falciparum AMA1-RON2 interaction; AlphaScreen AMA1-biotinylated RON2 peptide binding; Potency, µM (doses to about 58.2 µM), inactives show top-dose activity change, negative = inhibition, actives largely listed as inhibitors; 360,000 tested, 0.2% active; AID 720542;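 also: 0% = vehicle wells and -100% = peptide control; nearly all actives have a fitted effect of over 45% in size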
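AMA1 (3D7) with his tag at 25 nM final met compounds first, then biotinylated RON2 peptide at 25 nM; detection used donor plus acceptor beads, 10 µg/mL apiece, read by AlphaScreen after 30 min at room temperature.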
AmpC inh detg: inhibitors of E. coli AmpC beta-lactamase with detergent; P00811; AmpC hydrolysis of nitrocefin, absorbance 480 nm, 0.01% Triton; Potency, µM (highest dose often 114 µM), for the others: at the top dose activity change, negative = inhibition, usual class: inhibitors; 370,000 tested, 0.041% active;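 also: 0% = no-compound wells and -100% = no-enzyme wells; nearly all actives have a fitted effect of over 25% in size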
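AmpC (5.3 nM in the dispensed reagent) in 20 mM phosphate pH 7.0 with 0.01% (detergent screen) or 0.0001% Triton X-100 was preincubated with compounds for 15 min at room temperature. Nitrocefin was then added from an 800 uM solution, and hydrolysis was followed at 480 nm.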
HCV inh: inhibitors of hepatitis C virus infection; AID 651820; 340,000 tested, 3.4% active; Potency, µM (series often up to 41.8 µM), without a hit: top-dose activity change, negative = inhibition, hits mostly inhibitors; Huh7.5.1 HCVcc-Cre infection, luciferase reporter, 44 h
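Infectious HCV cell culture screen: compound-treated cells (1,000/well, pre-plated 4 h) are infected with HCVcc-Cre at roughly 0.5 moi and grown 44 h. Infection is quantified by luciferase signal after 15 min substrate incubation at room temperature.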
Starred values were filed as active, the others as inactive; [ ] = another dose, or the depositor's remark. Calls follow the shape of the dose curve; as a rule, active = well fitted curve in the direction sought with a large enough effect; inconclusive = small, poorly fitted or top-dose-only effect, or another doubt; inactive = no such curve, though single readings can be large; an effect the other way counts as inactive or inconclusive. Unless noted, % is scaled to controls: 0 for no effect and ±100 for the full control effect; potency is read from the fitted curve at half-maximal effect.

Results for CCOC(=O)C1=C(c2ccccc2)c2ccccc2N(S(=O)(=O)C(F)(F)F)C1C(=O)OCC (centres undefined) ?
AmpC inh no detg: 95%; AMA1-RON2 inh: -6%; HCV inh: 2.8µM*

What do the screens show for `Cc1ccc(C)c(NC(=O)CN(C)C(=O)c2cccc(S(=O)(=O)N3CCCC3)c2)c1`?
Pf growth 96h: inconclusive; Pf growth 48h: inconclusive; AmpC inh no detg: -6%; AMA1-RON2 inh: -3%; AmpC inh detg: inconclusive; HCV inh: -3%

What do the screens show for `CCCCNC(=O)C1CCCN(S(=O)(=O)CCC)C1` (centres undefined)?
AmpC inh detg: 3%

How did O=C(CCNS(=O)(=O)c1cccc2nonc12)Nc1ccc(F)cc1 do in these assays?
AmpC inh detg: 5%

What do the screens show for `COc1ccc(C(=O)N/N=C/c2ccc(OC(=O)c3cccs3)cc2)cc1`?
Pf growth 96h: 469%; Pf growth 48h: -4%; AmpC inh no detg: -28%; AMA1-RON2 inh: -3%; AmpC inh detg: -7%; HCV inh: 16%

Results for c1ccc(-c2ccc(C3=Nn4c(nnc4-c4cccs4)SC3)cc2)cc1 ?
Pf growth 96h: 13µM*; Pf growth 48h: 9.3µM*; AmpC inh no detg: -20%; AMA1-RON2 inh: -25%; AmpC inh detg: -6%; HCV inh: inconclusive

How did CCC(=O)Nc1cccc(-n2nnnc2SCC(=O)c2ccc(C)c(C)c2)c1 do in these assays?
Pf growth 96h: 10%; Pf growth 48h: 9%; AmpC inh no detg: -34%; AMA1-RON2 inh: 1%; AmpC inh detg: inconclusive; HCV inh: 11µM*

Results for O=C1CSC(c2cccnc2)N1c1ccccc1 (centres undefined) ?
Pf growth 96h: -5%; Pf growth 48h: 135%; AmpC inh no detg: -19%; AMA1-RON2 inh: 14%; AmpC inh detg: 0%; HCV inh: 16%

What do the screens show for `COc1ccc2c(c1)CCN=C2Cc1ccc(OC)c(OC)c1`?
Pf growth 96h: 13µM*; Pf growth 48h: inconclusive; AmpC inh no detg: -3%; AMA1-RON2 inh: -15%; AmpC inh detg: -11%; HCV inh: inconclusive

Results for CCOC(=O)C1CCN(C(=O)C2CCCN2S(=O)(=O)c2ccc(Cl)cc2)CC1 (centres undefined) ?
Pf growth 96h: 10µM*; Pf growth 48h: 0%; AmpC inh no detg: 29%; AMA1-RON2 inh: 2%; AmpC inh detg: inconclusive

Results for CCOC(=O)c1ccc(Nc2ncnc3ccc(C)cc23)cc1 ?
Pf growth 96h: -6%; Pf growth 48h: inconclusive; AmpC inh no detg: -19%; AMA1-RON2 inh: 11%; AmpC inh detg: inconclusive; HCV inh: -14%

How did CC(C)(C)OC(=O)NCCCCCc1cn([C@@H](CO)C(=O)NCCCCCCCCCCC(=O)N2CCN(C(=O)OC(C)(C)C)CC2)nn1 do in these assays?
Pf growth 96h: 2.9µM*; Pf growth 48h: 1.2µM*; AmpC inh no detg: 271%; AMA1-RON2 inh: -1%; AmpC inh detg: 6%; HCV inh: inconclusive

Results for COc1ccc(/C=C2\C(=O)NC(=S)N2C(=O)c2ccc(C)cc2)cc1 ?
Pf growth 96h: 7.4µM*; Pf growth 48h: 35%; AmpC inh no detg: -23%; AMA1-RON2 inh: -6%; AmpC inh detg: -8%; HCV inh: 8%

Results for CCOc1ccc2nc(N3CCCC(C(=O)Nc4ccc(Br)c(C)c4)C3)sc2c1 (centres undefined) ?
AmpC inh detg: -3%

How did COc1ccc(C(=O)N2CC(=O)Nc3ccc(C)cc3C2c2ccc(F)cc2)c(OC)c1 (centres undefined) do in these assays?
AmpC inh detg: 2%

How did Cc1ccc[n+](C(C)C(=O)Nc2ccc([N+](=O)[O-])cc2C)c1 (centres undefined) do in these assays?
Pf growth 96h: 29%; Pf growth 48h: 3%; AmpC inh no detg: -10%[11.4 µM]; AMA1-RON2 inh: -6%; AmpC inh detg: inconclusive; HCV inh: -1%

How did Cc1ccc(-n2ncc3c(N4CCCCCC4)ncnc32)cc1C do in these assays?
AmpC inh detg: 2%

How did Cc1ccc2occ(CC(=O)N(Cc3ccc(Cl)cc3)Cc3ccco3)c2c1 do in these assays?
AmpC inh detg: 4%

How did COc1ccc(NC(=S)N(CCC(C)C)C2CCN(C(C)C)CC2)cc1Cl do in these assays?
Pf growth 96h: inconclusive; Pf growth 48h: inconclusive; AmpC inh no detg: 20%; AMA1-RON2 inh: 14%; AmpC inh detg: -10%; HCV inh: 4µM*

How did O=C(Cc1cccc(NC(=O)C2CCN(C(=O)C3CCCCC3)CC2)c1)Nc1cccc(C(=O)N2CCCC2)c1 do in these assays?
Pf growth 96h: 10µM*; Pf growth 48h: 13µM*; AmpC inh no detg: 114%; AMA1-RON2 inh: -1%; AmpC inh detg: 8%; HCV inh: -27%

How did Cc1nc(C(=O)Nc2cc(F)cc(Cl)c2)sc1C1(C)CC(c2ccccc2)=NO1 (centres undefined) do in these assays?
AMA1-RON2 inh: 8%; HCV inh: 14µM*

Results for O=C(Oc1ccc(OC(=O)c2ccco2)c(S(=O)(=O)c2ccc(Br)cc2)c1)c1ccco1 ?
Pf growth 96h: 59%; Pf growth 48h: 8%; AmpC inh no detg: -18%; AMA1-RON2 inh: -2%; AmpC inh detg: -16%; HCV inh: -4%

What do the screens show for `O=C(NC12CC3CC(CC(C3)C1)C2)c1ccc(Br)o1`?
Pf growth 96h: inconclusive; Pf growth 48h: inconclusive; AmpC inh no detg: -29%; AMA1-RON2 inh: -2%; AmpC inh detg: 5%; HCV inh: -15%

Results for O=[N+]([O-])/C=C/c1cn(Cc2ccc(F)cc2)c2ccccc12 ?
Pf growth 96h: inconclusive; Pf growth 48h: inconclusive; AmpC inh no detg: 18µM*; AMA1-RON2 inh: -23%; AmpC inh detg: inconclusive; HCV inh: 8.9µM*

How did CC12CCC(=O)N1C(C(=O)Nc1cc(C(F)(F)F)ccc1N1CCCCC1)CS2 (centres undefined) do in these assays?
Pf growth 96h: inconclusive; Pf growth 48h: 9.3µM*; AmpC inh no detg: 86%; AMA1-RON2 inh: -1%; AmpC inh detg: inconclusive; HCV inh: 3.5µM*

How did OCCC1CN(Cc2ccccc2O)CCN1CCCc1ccccc1 (centres undefined) do in these assays?
Pf growth 96h: -10%; Pf growth 48h: 6.6µM*; AmpC inh no detg: 11%; AMA1-RON2 inh: -2%; AmpC inh detg: -9%; HCV inh: -9%

How did CC(=O)Nc1nc(-c2ccc3c(c2)CC(C)N3C(=O)C2CC2)c(C)s1 (centres undefined) do in these assays?
Pf growth 96h: -11%; Pf growth 48h: -14%; AmpC inh no detg: -23%; AMA1-RON2 inh: -1%; AmpC inh detg: -3%; HCV inh: inconclusive
